For orientation: inhibition means the change of the read-out against control, counted positive when it falls. For orientation: AC50 means the concentration at which the activity in the assay is half-maximal.

Assay [1] can be described thus: circadian clock period modulators, cell-based, LOPAC library, luminescence reporter (AID 2774).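 Further: values are relative to mean of DMSO wells on each plate.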 The note with it: circadian reporter cells, at 7 µM, actives lie on both sides.
Assay [2] concerns Hepatitis C virus NS3 helicase. Description: HCV NS3 helicase inhibitors, primary screen, biochemical, fluorescence polarization, LOPAC1280 library (AID 687035; in the data active means inhibition above about 37%). The note with it: Purified HCV NS3 helicase, Cy5-dT15 ssDNA binding fluorescence polarization; stronger effect = higher value; concentration not given here. Background: In fluorescence polarisation assays a small probe gives low polarisation when free and higher when bound to something large.

A short description of assay [3]: Cy5 fluorescence quenching or enhancement artefacts, artefact control for HCV NS3 helicase inhibitor project, biochemical, LOPAC1280 (AID 687037). The note with it: Cy5-DNA-NS3h complex fluorescence interference counterscreen. Background: The purpose of a counterscreen is to sort out artefacts and off-target activity.
A short description of assay [4]: phospholipid biosynthesis inhibitors in animal cells, primary screen, cell-based, LOPAC library, screen 4 (AID 1347384). The settings on record: phospholipid biosynthesis inhibition screen, at 10 µM.
Assay [5] can be described thus: reducers of polyQ inclusions in PC12 cells, cell-based, NGF-treated PC12, GFPQ80 (AID 1614).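 Further: lower means fewer inclusions and 0 means no inclusions at all.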 The settings on record: PC12 NGF-treated GFP-polyQ80 inclusion reduction.
The nature of assay [6]: hESC survival regulators, cell-based (AID 493140).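 Further: cells exposed to compounds for four days before counting.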 The settings on record: human embryonic stem cell survival screen; stronger effect = higher value.
Assay [7] can be described thus: growth inhibition of DIPG glioma cells, dose response, cell-based, SU-DIPG-XIII, MIPE4.0, CellTiter-Glo, qHTS (AID 1347061; cut-off not given, nearly all actives have AC50 up to about 37 µM;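 further: cells exposed to compound for 48 hours before readout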). The note with it: SU-DIPG-XIII viability, CellTiter-Glo ATP luminescence. (In general: Cellular ATP, detected with luciferase, serves as a proxy for viable cell number.)
Assay [8] in a line: growth inhibition of DIPG glioma cells, dose response, cell-based, SU-DIPG-IV, MIPE4.0, CellTiter-Glo, qHTS (AID 1347063; cut-off not given, nearly all actives have AC50 up to about 30 µM;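 further: compound exposure lasted 48 hours before the viability readout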). The settings on record: SU-DIPG-IV viability, CellTiter-Glo ATP luminescence.
A short description of assay [9]: viability loss in pontine glioma line – cell-based, SU-DIPG-XXV, MIPE5.0, CellTiter-Glo, qHTS, dose response (AID 1347065; cut-off not given, nearly all actives have AC50 up to about 26 µM;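 further: cells exposed to compound for 48 hours before ATP readout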). The note with it: CellTiter-Glo ATP luminescence.
The nature of assay [10]: SU-DIPG-XXV glioma cell viability, MIPE5.0 library, qHTS (AID 1347068; cut-off not given, nearly all actives have IC50 up to about 30 µM).
Assay [11] is described as follows: SU-DIPG-VI glioma cell viability, MIPE4.0 library, CellTiter-Glo luminescence, qHTS (AID 1347066; cut-off not given, nearly all actives have AC50 up to about 30 µM;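 further: cells exposed to compound for 48 hours before readout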). The settings on record: CellTiter-Glo ATP luminescence.
Assay [12] is described as follows: LFS_MB_1R medulloblastoma cell growth inhibition, synergistic combos for chromothripsis tumors, cisplatin or BGB combos (AID 1671452; in the data active means inhibition above about 80%;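 further: cells exposed for 96 hours before readout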). The settings on record: LFS_MB_1R medulloblastoma cells, stronger effect = higher value.
A short description of assay [13]: CRL2098 osteosarcoma cell growth inhibition, synergistic combos for chromothripsis tumors, BGB or cisplatin IC20 combos (AID 1671454; in the data active means inhibition above about 80%;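 further: cells exposed for 96 h before readout; 0% = vehicle DMSO and 100% = killing by high DMSO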). The settings on record: CRL2098 osteosarcoma cells, drug combinations, stronger effect = higher value.
A short description of assay [14]: MDA-MB-436 breast carcinoma cell growth inhibition, synergistic combos for chromothripsis tumors, BGB or cisplatin combos (AID 1671458).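 Further: cells exposed for 96 hours; 0% = vehicle DMSO and 100% = killing by high DMSO.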 The settings on record: MDA-MB-436 breast carcinoma growth inhibition, drug combinations, stronger effect = higher value.
A short description of assay [15]: growth inhibition of BT084 medulloblastoma cells, cell-based, ICGC_MB145, cisplatin and BGB IC40 combos (AID 1671461; in the data active means inhibition above about 80%;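 further: cells exposed to drugs for 96 hours; 0% = vehicle DMSO and 100% = high DMSO full killing control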). The note with it: drug combinations, stronger effect = higher value.
A short description of assay [16]: growth inhibition of RCMB18 medulloblastoma cells, cell-based, cisplatin and BGB IC40 combos (AID 1671462; in the data active means inhibition above about 80%;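 further: cells exposed to compound for four days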). The note with it: stronger effect = higher value.
A short description of assay [17]: growth inhibition of CRL1545 osteosarcoma cells, cell-based, cisplatin and BGB IC20 combos (AID 1671464; in the data active means inhibition above about 80%;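 further: cells exposed to compound for 96 hours before readout; 0% = vehicle DMSO and 100% = high DMSO killing control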). The settings on record: stronger effect = higher value.
Setting [18] is: measured here: combination with BGB IC40, at 0.05 µM.
Where [19] appears, read: measured here: combination with cisplatin, at 0.5 µM.
Setting [20] is: measured here: combination with cisplatin, at 5 µM.
Setting [21] is: measured here: combination with BGB at IC20, at 0.5 µM.
Where [22] appears, read: measured here: combination with cisplatin at IC20, at 0.5 µM.
Where [23] appears, read: measured here: BGB combination, at 0.5 µM.
Setting [24] is: measured here: BGB combination, at 5 µM.
[25] abbreviates: measured here: cisplatin combination, at 0.5 µM.
Where [26] appears, read: measured here: cisplatin combination, at 5 µM.
Where [27] appears, read: cisplatin combination, at 0.5 µM.
[28] abbreviates: measured here: BGB IC40 combination 0.05 uM, at 0.05 µM.
[29] abbreviates: measured here: BGB IC40 combination, at 0.05 µM.
The mark [30] stands for this setting: measured here: with BGB IC20 combination, at 0.5 µM.
The mark [31] stands for this setting: measured here: with cisplatin IC20 combination, at 0.5 µM.

Records with an inconclusive call do not appear. Active and inactive are the calls of the source. Unless noted, how the calls were made is not given here.

With `CN(C)c1nc(N)c(C(=O)N=C(N)N)nc1Cl`, in [1], the period change is -0.18 h (inactive). Besides, the inhibition in [2] is -2% (inactive). For the same molecule, the fluorescence ratio (interference) in [3] is 1 (inactive). Besides, the molecule was classed as inactive in assay [4].
`NCCCCCCNS(=O)(=O)c1cccc2c(Cl)cccc12` came in with an inclusion score in assay [5] of 1. Also, the period change in assay [1] was 0.025 h (inactive).
For the molecule `CCOc1ccc2c(c1)C(C)=CC(C)(C)N2`, the survival in assay [6] is 2.08 (inactive).
For `CO/N=C(\C(=O)N[C@@H]1C(=O)N2C(C(=O)OCOC(=O)C(C)(C)C)=C(/C=C\c3scnc3C)CS[C@H]12)c1csc(N)n1`, in assay [7], the molecule was called inactive.
`COc1ccc(C(Cl)=C(c2ccc(OC)cc2)c2ccc(OC)cc2)cc1`: the survival in assay [6] is 4.42 (inactive).
For the molecule `C=C[C@H]1CN2CCC1C[C@@H]2[C@@H](O)c1ccnc2ccc(OC)cc12` (stereo partly specified), the period change in [1] was -0.225 h (inactive). Also, the survival in [6] was 6.17 (inactive). Moreover, the inhibition in [2] is -1% (inactive). The fluorescence ratio (interference) in assay [3] was 1 (inactive). For the same molecule, the molecule was classed as inactive in assay [4].
With `C[C@]12CC[C@H]3C(=CCc4cc(O)ccc43)[C@@H]1CCC2=O`, the survival in assay [6] was 2.75 (inactive).
In the case of `COc1ccc2ccc(=O)oc2c1CC=C(C)C`, in [8], the molecule was called inactive.
For the molecule `C[C@H](CCC(=O)O)[C@H]1CC[C@H]2[C@@H]3CC[C@@H]4C[C@H](O)CC[C@]4(C)[C@H]3CC[C@]12C`, in assay [6], the survival is 3.25 (inactive).
With `C[C@H]1[C@H](C)CC[C@]2(C(=O)O)CC[C@]3(C)C(=CC[C@@H]4[C@@]5(C)CC[C@H](O)C(C)(C)[C@@H]5CC[C@]43C)[C@H]12`, the outcome in [7] and in assay [10] was inactive. In addition, the AC50 is 42.9 µM (active) in assay [8] and 18.6 µM (active) in [9].
On to `NC(=NCc1ccccc1)NC(=O)c1nc(Cl)c(N)nc1N`, for which the period change in assay [1] was 0.11 h (inactive). Also, in assay [6], the survival was 1.67 (inactive). Moreover, in assay [2], the inhibition is -1% (inactive). For the same molecule, the fluorescence ratio (interference) in assay [3] was 1 (inactive). In addition, the molecule was called inactive in assay [8], in assay [11] and in assay [4]. Besides, the AC50 in assay [9] was 18.6 µM (active).
Consider `COc1ccc(-c2cc(=O)c3c(O)c(OC)c(OC)cc3o2)cc1O`, for which the molecule was called inactive in assay [4].
`CSC(N)=NCCC[C@H](N)C(=O)O`: the period change in assay [1] is 0.125 h (inactive). The inhibition in [2] is -3% (inactive). The fluorescence ratio (interference) in assay [3] is 1 (inactive). Further, the call in [4] was inactive.
In the case of `CN(N=O)C(=O)NC1C(O)OC(CO)C(O)C1O` (stereo unspecified), the inhibition is -12.5% (inactive) in assay [12] (at 0.5 µM); 0.459% in assay [12] (setting [18]); -24.7% in [12] (setting [19]); -26.7% in [12] (setting [20]); -39.9% (inactive) in [13] (at 0.5 µM); -31.6% in [13] (setting [21]). Besides, the inhibition in assay [13] (setting [22]) was -51.1%; in [14] (at 0.5 µM), -6.07% (inactive); in assay [14] (setting [23]) it was -5.12%; in assay [14] (setting [24]) it was 4.69%; in assay [14] (setting [25]) it was -11.2%; in [14] (setting [26]) it was 0.976%. In addition, the inhibition in assay [15] (at 0.5 µM) is 9.28% (inactive); in assay [15] (setting [27]), 2.65%; in assay [15] (cisplatin combination, at 5 µM), -74.8%; in assay [15] (setting [28]), -4.62%; in [15] (single agent, at 5 µM) it was 14.7%; in assay [16] (at 0.5 µM) it was 8.81% (inactive). The inhibition in assay [16] (cisplatin combo, at 5 µM) was -9.42%; in assay [16] (setting [29]) it was -16.3%; in assay [16] (setting [19]), -21.8%; in assay [16] (single agent, at 5 µM), -8.26%; in assay [17] (at 0.5 µM) it was 3.09% (inactive); in assay [17] (setting [30]), -18.9%. The inhibition in assay [17] (setting [31]) is 12.7%; in assay [17] (single agent, at 0.05 µM) it was -1.79%; in assay [17] (single agent, at 5 µM) it was -17.1%.
As for `C=C(C)C1CC=C(C(=O)O)CC1` (stereo unspecified), the period change in [1] was 0.05 h (inactive). The inhibition in assay [2] was 2% (inactive). Also, the fluorescence ratio (interference) in [3] is 0.9 (inactive). Besides, in [4], the molecule was called inactive.
In the case of `O=C(N[C@@H](Cc1ccccc1)C(=O)CCl)OCc1ccccc1`, the period change in assay [1] was -0.215 h (inactive). The inhibition in [2] is 0% (inactive). Besides, the fluorescence ratio (interference) in assay [3] was 1 (inactive). Moreover, the outcome in assay [4] was inactive.
As for `C#C[C@]1(O)CC[C@H]2[C@@H]3CCC4=C(CCC(=O)C4)[C@H]3CC[C@@]21C`, in [6], the survival was 25.3 (inactive).
For `O=C(O)c1cc2cc(Cc3cccnc3)ccc2o1`, the inclusion score in assay [5] is 2. The period change in assay [1] was 0.065 h (inactive). Also, in assay [2], the inhibition was -2% (inactive). Also, the fluorescence ratio (interference) in [3] was 1 (inactive). The molecule was called inactive in assay [4].
Molecule `N[C@@H](Cc1c[nH]c2ccccc12)C(=O)O` yielded an inclusion score in [5] of 2. Besides, the period change in assay [1] was 0.11 h (inactive). In addition, in assay [2], the inhibition is 2% (inactive). Further, the fluorescence ratio (interference) in assay [3] is 1 (inactive). The outcome in assay [4] was inactive.
`CC(Oc1ccccc1)C(=O)N[C@@H]1C(=O)N2[C@@H]1SC(C)(C)[C@@H]2C(=O)O` (stereo partly specified): the inclusion score in assay [5] worked out at 2. For the same molecule, in assay [6], the survival was 7.92 (inactive).
`COC1C(OC(N)=O)C(O)C(Oc2ccc3c(O)c(NC(=O)c4ccc(O)c(CC=C(C)C)c4)c(=O)oc3c2C)OC1(C)C` (stereo unspecified): the inhibition is -15% (inactive) in assay [12] (at 0.5 µM); -15.8% in assay [12] (setting [18]); 17.7% in [12] (setting [19]); -65.5% in [12] (setting [20]); -21.7% (inactive) in assay [13] (at 0.5 µM); -45.3% in assay [13] (setting [21]). In addition, the inhibition is -25.6% in assay [13] (setting [22]); -31.4% (inactive) in assay [14] (at 0.5 µM); -38.4% in assay [14] (setting [23]); -32.4% in [14] (setting [24]); -35.8% in [14] (setting [25]); -21% in assay [14] (setting [26]). Also, the inhibition was -4.18% (inactive) in assay [15] (at 0.5 µM); 1.57% in assay [15] (setting [27]); -32.1% in [15] (cisplatin combination, at 5 µM); 37.7% in [15] (setting [28]); -18.6% in assay [15] (single agent, at 5 µM); -22.3% (inactive) in assay [16] (at 0.5 µM). In addition, the inhibition in [16] (cisplatin combo, at 5 µM) is 18.1%; in [16] (setting [29]), -10.1%; in assay [16] (setting [19]) it was -16.8%; in assay [16] (single agent, at 5 µM), -14.1%; in assay [17] (at 0.5 µM), -43.4% (inactive); in assay [17] (setting [30]) it was -36.9%. In addition, the inhibition in assay [17] (setting [31]) is -46.6%; in [17] (single agent, at 0.05 µM) it was -14.9%; in assay [17] (single agent, at 5 µM), 4.54%.
Turning to `CCCCC/C=C\C/C=C\C/C=C\C/C=C\CCCC(=O)O`, the survival in [6] is 45.6 (inactive).
On to `CC[C@H](CO)NCCN[C@H](CC)CO`, for which the survival in [6] is 12.8 (inactive).

(Values after PubChem BioAssay.)
